Source: the supplement of paper PMC4840960

Experiments:
[1] = test system: E18 rat cortical neuron-glia co-culture; experiment: fiber score / MBP score (myelination specific beyond OL differentiation) (ratio); higher = more myelination-specific MBP alignment; conditions: treatment time: 8 days (DIV5-DIV13)
Procedure, shortened: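 Reported values are fiber score (continuous MBP fiber length per Olig2+ nucleus) divided by MBP score (thresholded MBP area × intensity per Olig2+ nucleus). They come from primary E18 rat cortical co-cultures treated with library compounds at 1 or 5 µM in myelination medium from DIV5 to DIV13, then fixed in 4 % paraformaldehyde, immunostained for MBP and Olig2 with DAPI, and analysed over four 10X fields per well in duplicate wells.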

[2] = test system: E18 rat cortical neuron-glia co-culture; experiment: myelination (MBP fiber length per Olig2+ nucleus), % of 1 µM DAPT response (DMSO = 0) (% of DAPT); higher = more myelination, active = 50 or more; conditions: treatment time: 8 days (DIV5-DIV13)
Procedure, shortened: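 Rat cortical co-cultures from E18 tissue were dissociated with papain and plated at 20,000 cells/well on 96-well plates coated with poly-d-lysine/laminin. From DIV5 to DIV13, library compounds were added at 1 or 5 µM in myelination medium. After fixation in 4 % paraformaldehyde, cultures were immunostained for MBP and Olig2 and counterstained with DAPI, and four 10X fields were analysed in each of duplicate wells. The myelination value is the length of continuous straight MBP fibers per Olig2+ nucleus, normalised so that 0.1 % DMSO is 0 and a 1 µM positive control is 100.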

Structure (SMILES) | fiber score / MBP score ([1]; 1 µM) | myelination ([2]; 1 µM) | fiber score / MBP score ([1]; 5 µM) | myelination ([2]; 5 µM)
CCOC(=O)C1=C(COCCN)NC(C)=C(C(=O)OC)C1c1ccccc1Cl (configuration not stated) [Amlodipine] | 0.613 | -4.57 (inactive) |  | 
COC(=O)Nc1nc2cc(C(=O)c3ccc(F)cc3)ccc2[nH]1 [Flubendazole] | 0.494 | -24 (inactive) |  | 
CC(C)C(=O)Nc1ccc([N+](=O)[O-])c(C(F)(F)F)c1 [Flutamide] | 0.826 | -7.82 (inactive) | 0.938 | 5.48 (inactive)
O=C1CCc2ccc(OCCCCN3CCN(c4cccc(Cl)c4Cl)CC3)cc2N1 [Aripiprazole] | 0.301 | -54.9 (inactive) |  | 
COc1cc(C(=O)NC2CCCNC2)cc(OC)c1OC (configuration not stated) [Troxipide] | 0.692 | -15.3 (inactive) | 0.803 | -5 (inactive)
CO[C@H]1/C=C/O[C@@]2(C)Oc3c(C)c(O)c4c(O)c(c5c(nc6cc(C)ccn65)c4c3C2=O)NC(=O)/C(C)=C\C=C\[C@H](C)[C@H](O)[C@@H](C)[C@@H](O)[C@@H](C)[C@H](OC(C)=O)[C@@H]1C [Rifaximin] | 0.779 | -4.06 (inactive) | 0.73 | -12 (inactive)
Nc1ccc(S(=O)(=O)c2ccc(N)cc2)cc1 [Dapsone] | 0.932 | -3.07 (inactive) | 0.925 | -4.22 (inactive)
CN(CCCN1c2ccccc2CCc2ccccc21)CC(=O)c1ccc(Cl)cc1 [Lofepramine] | 0.564 | -18.3 (inactive) |  | 
C[C@@H]1O[C@@H](OC[C@H]2O[C@@H](Oc3c(-c4ccc(O)c(O)c4)oc4cc(O)cc(O)c4c3=O)[C@H](O)[C@@H](O)[C@@H]2O)[C@H](O)[C@H](O)[C@H]1O [Rutin] | 0.757 | -12 (inactive) | 0.905 | -4.44 (inactive)
CCN(CC)C(=S)SSC(=S)N(CC)CC [Disulfiram] | 1.15 | 148 |  | 
CC[C@H]1OC(=O)[C@H](C)C(=O)[C@H](C)[C@@H](O[C@@H]2O[C@H](C)C[C@H](N(C)C)[C@H]2O)[C@](C)(OC)C[C@@H](C)C(=O)[C@H](C)[C@H]2N(CCCCn3cnc(-c4cccnc4)c3)C(=O)O[C@]12C [Telithromycin] | 0.819 | -3.78 (inactive) |  | 
CCN(CC)CCOc1ccc(C(=C(Cl)c2ccccc2)c2ccccc2)cc1 [Clomiphene] | 0.64 | -33.9 (inactive) |  | 
CCOC(=O)C1=C(C)NC(C)=C(C(=O)OCC)C1c1ccccc1/C=C/C(=O)OC(C)(C)C [Lacidipine] | 0.575 | -18.6 (inactive) |  | 
COc1ccc2cc(CCC(C)=O)ccc2c1 [Nabumetone] | 0.801 | -8.32 (inactive) | 1.17 | 6.9 (inactive)
CSc1nc2cc(Cl)c(Oc3cccc(Cl)c3Cl)cc2[nH]1 [Triclabendazole] | 0.682 | -23.9 (inactive) | 0.685 | -18.7 (inactive)
CC(C)[N+]1(C)[C@@H]2CC[C@H]1C[C@@H](OC(=O)C(CO)c1ccccc1)C2 (some centres not stated) [Ipratropium] | 0.783 | 0.204 (inactive) | 1.52 | 32.8 (inactive)
CC#C[C@]1(O)CC[C@H]2[C@@H]3CCC4=CC(=O)CCC4=C3[C@@H](c3ccc(N(C)C)cc3)C[C@@]21C [Mifepristone] | 0.755 | -23 (inactive) |  | 
Clc1ccc(COC(Cn2ccnc2)c2ccc(Cl)cc2Cl)cc1 (configuration not stated) [Econazole] | 0.731 | 0.139 (inactive) |  | 
CC(Cc1ccccc1)(NC(=O)CN)c1ccccc1 (configuration not stated) [Remacemide] | 0.793 | -12.4 (inactive) | 0.749 | -7.33 (inactive)
O=C(O)CCNC(=O)c1ccc(/N=N/c2ccc(O)c(C(=O)O)c2)cc1 [Balsalazide] | 0.862 | -5.47 (inactive) | 0.833 | -9.22 (inactive)
C#C[C@]1(OC(C)=O)CC[C@H]2[C@@H]3CCC4=CC(=O)CC[C@@H]4[C@H]3CC[C@@]21C [Norethisterone acetate] | 0.907 | -8.44 (inactive) | 0.989 | -6.86 (inactive)
OC(CCN1CCCC1)(c1ccccc1)C1CCCCC1 (configuration not stated) [Procyclidine] | 1.03 | -4.99 (inactive) | 1.05 | 11.6 (inactive)
COC1=C(OC)C(=O)C(CCCCCCCCCCO)=C(C)C1=O [Idebenone] | 0.848 | -12.8 (inactive) |  | 
CN(C)CCOC(C)(c1ccccc1)c1ccccn1 (configuration not stated) [Doxylamine] | 0.674 | -13.6 (inactive) | 0.969 | -5.08 (inactive)
Clc1ccccc1C(c1ccccc1)(c1ccccc1)n1ccnc1 [Clotrimazole] | 0.906 | 7.64 (inactive) | 1.15 | -27.1 (inactive)
CC(C)NCC(O)COc1cccc2[nH]ccc12 (configuration not stated) [Pindolol] | 1.07 | -3.4 (inactive) | 0.955 | -3.46 (inactive)
